Measurements taken from the supplement of paper PMC4894684.
Where a name gives a salt, the structure may show the parent alone. ± gives the standard deviation of the averaged measurements.

Each compound was assayed on Toxoplasma gondii RH (in HFF) (assay: parasite growth relative to the screen mean (all compounds = 100%); higher = less inhibition of parasite growth). Details: 5 µM; 72 h; oxygen 21 %.
Method in brief: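 Confluent human foreskin fibroblasts in 96-well plates received library compounds by pin transfer at 5 µM final, taken from 10 mM DMSO stocks. Within 2 h the cells were infected with RH β-Gal–GFP Toxoplasma at MOI 1:5 and cultured 72 h at 21% O2. A CPRG β-Gal assay read against in-plate standard curves gave parasite number, and growth is stated relative to the screen mean, where all compounds = 100%, averaged across two screens.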

With `CC(C)[N+]1(C)[C@@H]2CC[C@H]1C[C@@H](OC(=O)C(CO)c1ccccc1)C2` (some centres undefined) [Ipratropium bromide] as the compound, how does the parasite growth read?
The parasite growth was 76.1 ± 21%.

Which parasite growth does the source give for `Nc1ncn([C@H]2C[C@H](O)[C@@H](CO)O2)c(=O)n1` [Decitabine] here?
Its parasite growth is 119 ± 9.9%.

`CCCCCCCC/C=C\CCCCCCCC(=O)N[C@@H](CO)Cc1ccc(O)cc1` was tested. Which parasite growth did it give?
The parasite growth was 171 ± 11%.

For `CN1CCN(C2=Nc3cc(Cl)ccc3Nc3ccccc32)CC1` [Clozapine], which parasite growth is on record?
Its parasite growth is 178 ± 40%.

How did the parasite growth turn out when `COc1ccccc1N1CCN(CCCNc2cc(=O)n(C)c(=O)n2C)CC1` [Urapidil hydrochloride] was run?
The parasite growth was 105 ± 3.7%.

How did the parasite growth turn out when `CCC(C)N(C)C(=O)c1cc2ccccc2c(-c2ccccc2Cl)n1` (centres undefined) was run?
The parasite growth was 85.5 ± 33%.

With `Cc1nn(C)c2nc(NNC(=O)Nc3cc(Cl)nc(Cl)c3)cc(C(C)C)c12` as the compound, how does the parasite growth read?
Its parasite growth is 97.4 ± 3%.

`CC(=O)O[C@@H]1C[C@H]2C(C)(C)C(=O)C=C[C@]2(C)[C@H]2CC[C@@]3(C)[C@H](c4ccoc4)OC(=O)[C@H]4O[C@]43[C@@]21C` [Gedunin] was tested. Which parasite growth did it give?
Its parasite growth is 62.3 ± 9.6%.

`COc1nccc(-c2c(-c3ccc(F)cc3)ncn2C2CCC(O)CC2)n1` (centres undefined) was tested. Which parasite growth did it give?
Its parasite growth is < 0%.

With `CCOC(=O)C1=C(N)Oc2ccc(Br)cc2C1C(C#N)C(=O)OCC` (centres undefined) as the compound, how does the parasite growth read?
The parasite growth was 135 ± 2.5%.

Which parasite growth does the source give for `CCO/C(O)=C1\C(C)=NC(c2ccccc2)=C(C(=O)OCc2ccc([N+](=O)[O-])cc2)C1C#Cc1ccccc1` (centres undefined) here?
The parasite growth was 67.4 ± 16%.

`CCCCCCCCCCCCCCCC(=O)NCCO` [Palmitoylethanolamide] was tested. Which parasite growth did it give?
Its parasite growth is 64.8 ± 16%.

`CNC(=C[N+](=O)[O-])NCCSCc1ccc(CN(C)C)o1` [Ranitidine hydrochloride] was tested. Which parasite growth did it give?
The parasite growth was 94.7 ± 18%.

With `O=C1N(c2ccccc2)c2ccccc2C1(Cc1ccncc1)Cc1ccncc1` [Linopirdine dihydrochloride] as the compound, how does the parasite growth read?
The parasite growth was 56.5 ± 15%.
